FGF22 binding – binders of recombinant human FGF22 by thermal shift. Q9HCT0. SYPRO orange fluorescence; percent of sucrose octasulfate shift, DMSO zero. activity (Tm shift, normalised), % at 9.99 µM. 1.5% of 340,000 active;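 active = mean Tm shift, scaled 0 neutral to 100 positive control, at about 1.3% or above, every replicate too, limit read from the data; inconclusive = no clear call, values can overlap the other calls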
Target sequence (Q9HCT0 whole entry, looked up): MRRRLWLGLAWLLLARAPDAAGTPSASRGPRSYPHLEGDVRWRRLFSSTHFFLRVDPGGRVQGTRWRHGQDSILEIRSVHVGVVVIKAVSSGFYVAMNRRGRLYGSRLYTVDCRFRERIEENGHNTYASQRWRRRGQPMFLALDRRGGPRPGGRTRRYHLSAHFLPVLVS
MITF TRPM1 HTS – activators of MITF-driven TRPM1 promoter activity in SK-MEL-5 cells; SK-MEL-5 TRPM1-promoter luciferase, 24 h; % of positive control, neutral wells = 0; activation, % at 12.5 µM; 0.75% of 300,000 active;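 active = mean activation of at least 80% with every replicate also reaching 80%; inconclusive = mean reaches 80% but some replicate falls short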;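 also: 0% = neutral control wells and 100% = parthenolide positive control wells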
esBAF inh – inhibitors of esBAF chromatin remodeling in mouse ES cells; Bmi1-luciferase knock-in reporter, 24 h; 100% = twice the neutral-well signal; reporter increase, % at 12.5 µM; 2% of 350,000 active; AID 602393; in the data active = activation above about 40%; inconclusive = no clear call, values can overlap the other calls;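 also: 0% = median of the plate's neutral control wells and 100% = double that signal; a rise in the Bmi1 reporter signal indicates esBAF inhibition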
SMARCA2 act – increases SMARCA2 function in MMTV reporter cells | MG213 cells, MMTV-luciferase reporter, dexamethasone, overnight | activation, % at 9.1 µM | 1% of 370,000 active; in the data active = activation above about 7.8%;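 also: 0% = vehicle wells and 100% = reference activator wells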
Wnt act – activators of Wnt/beta-catenin signaling | Wnt/beta-catenin reporter cell assay, activator, plate reader | AID 743398 | 1.2% of 300,000 active | activation, % at 9.35 µM; in the data active = activation above about 30%, passing the limit was not always enough; inconclusive = no clear call, values can overlap the other calls;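 also: 0% = neutral control wells and 100% = positive control wells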
AF4-AF9 inh – blocks AF4 peptide binding to human AF9; P42568; AlphaScreen, biotin-AF4 peptide binding to FLAG-AF9; inhibition, % at 10 µM; 0.47% of 350,000 active;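 active = every replicate reaching a set inhibition limit, whatever the replicate mean, cut at about 25% in these data; inconclusive = mean inhibition reaches that limit but some replicates miss it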;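 also: 0% = plate neutral control median and 100% = total signal loss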
SMARCA2 conf – SMARCA2 activation, confirmation screen. shares compounds with SMARCA2 act. MG213 cells, MMTV-luciferase with dexamethasone, luminescence, overnight; MG213 cells expressing E1A, Rb sequestered; DMSO wells 0%, reference activator 100%. activation, % at 9.1 µM. 30% of 3,500 active;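 active = activation above its plate's cutoff, the mean activation of tested wells plus 3 SD, cut at about 7.9% in these data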
GAL4-VP16 Luc – activates GAL4-VP16 luciferase, flagging SMARCA2 activator hits; shares compounds with SMARCA2 act; HEK293 GAL4-VP16 pG5luc reporter, luciferase luminescence; scaled: DMSO wells 0%, SAHA wells 100%; activation, % at 9.1 µM; 41% of 3,500 active; AID 686939;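 active = activation above the solvent-only control well mean plus 3 SD, averaged across control plates, cut at about 5.2% in these data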
Starred values were filed as active, the others as inactive; ? = inconclusive; . = no result shown. In the library only some 4.3% were active in any assay of this set; here they are far more common.

SMILES	FGF22 binding	MITF TRPM1 HTS	esBAF inh	SMARCA2 act	Wnt act	AF4-AF9 inh	SMARCA2 conf	GAL4-VP16 Luc
C=CCN1C(=O)/C(=C/c2ccc(O)c(OC)c2)S/C1=N/c1nccs1	.	3	.	11*	.	.	2	1
Cc1noc(C)c1S(=O)(=O)Nc1ccc2c(c1)C(=O)N([C@H](C)CO)C[C@@H](C)[C@H](CN(C)S(=O)(=O)c1ccc(Cl)cc1)O2	1	.	-5	.	.	-13	.	.
CC(C)(C)NC(=O)NCCc1ccccc1	0	.	.	9.9*	-1	-1	10*	8.2*
O=C1C[C@@H](O)[C@H](O)c2cccc(O)c21	.	.	.	2	.	.	.	.
COc1ccc(/C=C/C(=O)c2ccc3c(c2)OCO3)c(OC)c1	0	?	.	11*	0	9	8.8*	8.0*
O=C(CCc1ccccc1)Nc1ccc2c(c1)OCCO2	.	71	27	8.2*	16	.	10*	11*
CCN1CCN(Cc2ccc(NC(=O)Nc3ccccc3Cl)cc2)CC1	0	55	-9	6	15	-1	.	.
CC1CC2(C)Oc3ccccc3C3OCC1(CO)C(C)C32 (stereo not drawn)	.	2	-6	3	.	.	.	.
Cc1nc(NC(=O)c2ccc3c(c2)OCO3)ccc1Br	0	129*	.	8.6*	-3	-3	6	14*
CNC[C@@H]1Oc2ccc(NC(=O)NC3CCCCC3)cc2CC(=O)N([C@@H](C)CO)C[C@@H]1C	0	.	-6	.	.	-3	.	.
CN(C)CCCNC(=O)C[C@@H]1C=C[C@@H](NC(=O)c2ccccc2F)[C@@H](CO)O1	0	.	-4	.	.	-2	.	.
Cc1ccc(S(=O)(=O)NCC[C@@H]2CC[C@@H](NC(=O)C3CCOCC3)[C@@H](CO)O2)cc1	0	.	-1	.	.	-3	.	.
N#C/C(=C/c1cc[nH]c1)C(N)=S	0	-11	.	8.6*	1	5	-4	1
COc1cccc(-c2nn3c(-c4cccc(C)c4)nnc3s2)c1	.	39	17	11*	.	.	5	5
O=c1[nH]c(CSc2nc3ccccc3s2)nc2ccccc12	0	30	47*	8.4*	28	-3	3	4
C[C@H]1CN([C@@H](C)CO)C(=O)c2cccc(NS(=O)(=O)c3cccs3)c2O[C@H]1CN(C)S(C)(=O)=O	0	.	1	.	.	-4	.	.
CCOC(=O)C(C)Oc1cccc2c(=O)n(CC(=O)Nc3cccc(OC)c3)ccc12 (stereo not drawn)	0	2	-12	-1	-1	-9	.	.
O=C(COC(=O)c1ccccc1NS(=O)(=O)c1cccs1)NCC12CC3CC(CC(C3)C1)C2	0	-4	.	8.9*	-2	-5	-1	1
NNc1nc2c(-c3ccc(Cl)cc3)nnn2c2ccccc12	0	43	.	8.4*	0	-3	7	11*
O=C(NNC(=S)Nc1ccc(F)cc1F)c1ccco1	0	9	13	12*	4	-1	8.6*	3
O=C(NCC1OCCc2ccccc21)c1ccc(NC(=O)c2ccc(Cl)cc2Cl)cc1 (stereo not drawn)	.	-7	.	9.4*	-2	.	-4	1
Cc1[nH]nc(Nc2ccc(Br)cc2)c1[N+](=O)[O-]	0	.	.	2	4	1	.	.
Cc1csc(NC(=O)c2ccc[nH]c2=O)n1	0	21	9	9.1*	13	0	13*	9.8*
Cc1noc(C)c1NC(=O)Nc1cccc2c1O[C@H](CN(C)Cc1ccc(Cl)c(Cl)c1)[C@H](C)CN([C@H](C)CO)C2=O	0	.	1	.	.	-6	.	.
CC(C)(C)S(=O)N1Cc2cc(C(=O)NCCCN3CCOCC3)nc(-c3cccc(-c4cccc(F)c4)c3)c2[C@@H]1CCO (stereo partly drawn)	1	.	1	.	.	0	.	.
CC(=O)n1cc(/C=N/NC(N)=S)c2ccccc21	0	-30	.	3	-16	8	.	.
